Our source for the outcome and AC50 values is PubChem BioAssay (EPA / NIEHS).

Records with an inconclusive call do not appear. The source made the active and inactive calls. Rule for the calls: active = hit-call score of the fitted dose curve at least 0.9, where 1 is the maximum; inconclusive = response in the unintended direction; inactive = score below 0.9.

A short description of the test: Tanguay_ZF_120hpf_PIG_legacy: (Legacy) Oregon State University Tanguay Lab 120 Hour Post-fertilization zebrafish Assay for Pigmentation Malformation (AID 2283650).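 Note: dechorionated Tropical 5D zebrafish embryos exposed singly from 6 to 120 hpf.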 As for the experimental part: Tanguay_ZF_120hpf_legacy is a whole embryo, multiplexed endpoint assay using zebrafish larvae exposed for 120 hours post fertilization on a 96-well plate.Tanguay_ZF_120hpf_PIG_legacy is one of one assay component(s) measured or calculated from the Tanguay_ZF_120hpf_legacy assay. It is designed to make measurements of zebrafish development as detected with brightfield microscopy of developing zebrafish embryos.Data from the assay component Tanguay_ZF_120hpf_PIG_legacy was analyzed into 1 assay endpoints. This assay endpoint, Tanguay_ZF_120hpf_PIG_legacy, was analyzed in the positive analysis fitting direction relative to DMSO as the negative control and baseline of activity. Using a type of morphology reporter, gain-of-signal activity can be used to understand changes in developmentals as they relate to the whole embryo. To generalize the intended target to other relatable targets, this assay endpoint is annotated to the zebrafish development intended target family, where the subfamily is embryonic pigmentation.
Zebrafish husbandry: Tropical 5D wild-type adult zebrafish were housed in at an approximate density of 1000 per 100 gallon tank at the Sinnhuber Aquatic Research Laboratory, Oregon State University, Corvallis, OR. Each tank was kept at standard laboratory conditions of 28C on a 14-h light/10-h dark photoperiod in fish water consisting of reverse osmosis water supplemented with a commercially available salt (Instant Ocean). Spawning funnels were placed into the tanks the night prior, and embryos were collected and staged. To increase bioavailability, the chorion was enzymatically removed using pronase (63.6mg/ml, >/= 3.5U/mg, Sigma-Aldrich: P5147) at 4 hours post fertilization (hpf) using a custom automated dechorionator.Chemical exposures: Six hpf dechorionated embryos were placed 1 embryo per well in a 96-well plate prefilled with 90 ul of EM using automated embryo placement systems (AEPS). Ten microliters of each row of dilution plate 2 was added to 2 exposure plates. The final DMSO concentration used was 0.64% (vol/vol). Thirty-two embryos were also exposed to 5uM trimethyltin chloride (positive control). Plates were sealed to prevent evaporation and foil covered to reduce light exposure and kept in a 28C incubator. Embryos were statically exposed until 120 hpf. At 24 hpf, embryos were assessed for photomotor response using a custom photomotor response analysis tool (PRAT) and for developmental toxicity endpoints (MO24: mortality at 24 hpf, DP: developmental progression, SM: spontaneous movement, and NC: notochord distortion). At 120 hpf, locomotor activity was measured using Viewpoint Zebralab and assessed for 18 endpoints. Zebrafish acquisition and analysis program (ZAAP), a custom program designed to inventory, acquire, and manage zebrafish data, was used to collect developmental endpoints as either present or absent (i.e., binary responses were recorded). If mortality occurred for an embryo (at either 24 or 120 hpf), the non-mortality endpoints were not measured.
For the compound `Cc1occc1C(=O)Nc1ccc(C(=O)N2CCC(F)(F)/C(=C\C(=O)N3CCC(N4CCCCC4)CC3)c3ccccc32)cc1`, the result was inactive. The same measure, in the same setting: the value for `COc1ccc2cc(S(=O)(=O)N[C@H](CC(=O)N[C@H](Cc3ccc(CN4[C@H](C)CCC[C@@H]4C)cc3)C(=O)N(C)C(C)C)c3ccc4c(c3)OCO4)ccc2c1` was “inactive”; that for `COc1cc(C(=O)NC2CCN(C)CC2)ccc1Nc1ncc2c(n1)N(C1CCCC1)CC(F)(F)C(=O)N2C` was “inactive”. As to `OCCO`, the compound was classed as inactive. The same measure, in the same setting: the value for `CCCOC(=O)c1cc(O)c(O)c(O)c1` was “inactive”; that for `CCCCCCCCOC(=O)c1cc(O)c(O)c(O)c1` was “inactive”; that for `CC(C)(c1cc(Br)c(O)c(Br)c1)c1cc(Br)c(O)c(Br)c1` was “inactive”. Still for that read-out and setting: the value for `CCN(Cc1cccnc1)C(=O)c1cccc(Cl)c1[C@]1(C)C(=O)N(Cc2ccc(OC)cc2OC)c2ccc(Cl)cc21` was “inactive”.

Turning to `CCOC(=O)O[C@H](C)OC(=O)c1ccc2c(c1)cc(C(=O)NC1CCN(C(C)C)CC1)n2Cc1cc(-c2ccc(Cl)s2)on1`, the call was inactive.

On to `C[C@]12CC[C@@H]3c4ccc(O)cc4CC[C@H]3[C@@H]1CC[C@H]2O`, for which the compound was classed as inactive. Still for that read-out and setting: the entry for `Cc1cn([C@H]2C[C@H](N=[N+]=[N-])[C@@H](CO)O2)c(=O)[nH]c1=O` is “inactive”; for `Cc1ccc(C(C)C)cc1` it is “inactive”. On the same count and under the same terms, the entry for `O=c1ccc2ccccc2o1` is “inactive”; for `CC1=CC(=O)/C(=C(/C)O)C(=O)O1` it is “inactive”. As to `O=C1O[C@H]([C@@H](O)CO)C(O)=C1O`, the compound was called inactive. Same read-out and setting: the value for `CN(C)C(=O)C1(N2CCCCC2)CCN(CC[C@@]2(c3ccc(Cl)c(Cl)c3)CN(C(=O)c3ccccc3)CCO2)CC1` was “inactive”. What is called AC50 is the midpoint of the concentration-response curve, whichever way the signal moves. `CCCCOC(=O)c1ccc(O)cc1`: the AC50 was 36.9 µM (active). With `CCCC(=O)OCCC(C)C`, the result was inactive.

Turning to `CCCCCc1ccc(N)cc1`, the call was inactive.

Take `Cc1ncc(CO)c(CO)c1O`: the result was inactive. Still for that read-out and setting: the value for `CC[C@@H]1C[C@H](N(Cc2cc(C(F)(F)F)cc(C(F)(F)F)c2)C(C)=O)c2cc(C(F)(F)F)ccc2N1C(=O)OC(C)C` was “inactive”. In the case of `O=C(O)Cc1cc(I)c(Oc2ccc(O)c(I)c2)c(I)c1`, the AC50 is 0.177 µM (active). For the compound `CCCCCCCCCCCCO`, the call was inactive.

Regarding `Clc1cc(Cl)c2c(c1)N=C1CCCCCN1C2`, the compound was called inactive. On the same count and under the same terms, the entry for `Cc1c2ccccc2c(C)c2c1ccc1ccccc12` is “inactive”. Same read-out and setting: the entry for `CCO[Si](CCCNC(N)=O)(OCC)OCC` is “inactive”. On the same count and under the same terms, the value for `CCCCOC(=O)CC(CC(=O)OCCCC)(OC(C)=O)C(=O)OCCCC` was “inactive”; that for `CC1(C)NC(=O)N(c2ccc([N+](=O)[O-])c(C(F)(F)F)c2)C1=O` was “inactive”; that for `CC(C)(C)c1cc(/C=C2\SC(N)=NC2=O)cc(C(C)(C)C)c1O` was “inactive”.

For the compound `OC12N=C(c3ccccc3)SC1Cc1cc(Cl)ccc12` (stereo not given), the AC50 is 44.5 µM (active). Consider `Oc1ccccc1`, for which the compound was classed as inactive. Same read-out and setting: the entry for `O=C(Nc1ccc(Cl)cc1)Nc1ccc(Cl)c(Cl)c1` is “inactive”; for `O=c1[nH]sc2ccccc12` it is “inactive”. Still for that read-out and setting: the value for `Cc1cccc2ccccc12` was “inactive”. Still for that read-out and setting: the value for `CCCCCCCC[Si](OCC)(OCC)OCC` was “inactive”. In the case of `CCCCCCCCCCCO`, the call was inactive.

For `CN(C)c1ccc(C(=C2C=CC(=[N+](C)C)C=C2)c2ccc(N(C)C)cc2)cc1`, the result was inactive. The same measure, in the same setting: the value for `NCc1cccc(C2CCN(C(=O)c3ccc(C#Cc4ccccc4F)o3)CC2)c1` was “inactive”. Consider `Oc1ccc2ccccc2c1`, for which the AC50 was 12.9 µM (active). With `Cc1oc2c(NC(=O)c3c(Cl)cccc3Cl)cccc2c1C(C)(C)O`, the compound was classed as inactive.
